Assay results published in PubChem BioAssay (Tox21).
Inconclusive results are not listed. Active and inactive are the calls of the source. The call rests on the fitted dose curve; in most records, active means well fitted curve in the direction sought with a large enough effect in the repeat runs; inconclusive means weak or mixed curves; inactive means no such curve, though single readings can be large; an effect the other way counts as inactive or inconclusive.

Assays:
[1] = A CellTox Green Cytotoxicity Assay to monitor cytotoxicity in HepG2 cells - 0 hour (AID 1224882); settings: CellTox Green fluorescence; series mostly up to 76.8 µM; further: nearly all actives have a fitted effect of over 35% in size
How it was run: (§1)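 HepG2 cells were seeded together with the CellTox Green dye at 600 cells/well, left 5 h at 37 C/5% CO2, then given compounds in DMSO. Fluorescence from dye bound to dead-cell DNA was read repeatedly over 40 h of treatment at 37 C.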

[2] = A CellTox Green Cytotoxicity Assay to monitor cytotoxicity in HepG2 cells - 32 hour (AID 1224883); settings: CellTox Green fluorescence; series mostly up to 76.8 µM; further: nearly all actives have a fitted effect of over 50% in size
How it was run: as §1

[3] = A CellTox Green Cytotoxicity Assay to monitor cytotoxicity in HEK293 cells - 8 hour (AID 1224884); settings: CellTox Green fluorescence; series mostly up to 76.8 µM; further: nearly all actives have a fitted effect of over 35% in size; further: potency means the concentration at half of the fitted maximal effect
How it was run: (§2)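 HEK293 cells premixed with CellTox Green dye were seeded at 600 cells/well and left 5 h at 37 C/5% CO2 before pin transfer of 23 nL compound in DMSO. Fluorescence from dye bound to dead-cell DNA was read during 40 h treatment.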

[4] = qHTS RealTime-Glo MT Cell Viability Assay in HepG2 cells - 16 hour (AID 1224885); settings: RealTime-Glo luminescence; series mostly up to 76.8 µM; further: nearly all actives have a fitted effect of over 50% in size
How it was run: (§3)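 qHTS, HepG2, 600 cells/well, RealTime-Glo (NanoLuc + prosubstrate) added with cells; 5 h preincubation; DMSO compound addition; 37 C; luminescence at 0/8/16/24/32/40 h.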

[5] = qHTS RealTime-Glo MT Cell Viability Assay in HEK293 cells - 24 hour (AID 1224886); settings: RealTime-Glo luminescence; series mostly up to 76.8 µM; further: nearly all actives have a fitted effect of over 50% in size; further: potency means the concentration at half of the fitted maximal effect; on activity change, negative = cytotoxicity: top concentration of the series differs between compounds
How it was run: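 Assay medium contained NanoLuc luciferase plus cell-permeant prosubstrate, added with HEK293 cells at 600 cells/well. After 5 h at 37 C/5% CO2 compounds were added; plates stayed at 37 C for 40 h with serial luminescence reads.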

[6] = qHTS RealTime-Glo MT Cell Viability Assay in HEK293 cells - 8 hour (AID 1224887); settings: RealTime-Glo luminescence; series mostly up to 76.8 µM; further: nearly all actives have a fitted effect of over 50% in size; further: potency means the concentration at half of the fitted maximal effect; on activity change, negative = cytotoxicity: top concentration of the series differs between compounds
How it was run: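 HEK293 cells mixed with RealTime-Glo reagents (NanoLuc plus cell-permeant prosubstrate) at 600 cells/well, preincubated 5 h at 37 C/5% CO2, then given 23 nL compound in DMSO. Nonlytic luminescence from viable cells was read at 0, 8, 16, 24, 32 and 40 h.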

[7] = A CellTox Green Cytotoxicity Assay to monitor cytotoxicity in HEK293 cells - 16 hour (AID 1224888); settings: CellTox Green fluorescence; series mostly up to 76.8 µM; further: nearly all actives have a fitted effect of over 35% in size; further: potency means the concentration at half of the fitted maximal effect
How it was run: as §2

[8] = qHTS RealTime-Glo MT Cell Viability Assay in HepG2 cells - 0 hour (AID 1224889); settings: RealTime-Glo luminescence; series mostly up to 76.8 µM; further: nearly all actives have a fitted effect of over 50% in size
How it was run: as §3

[9] = A CellTox Green Cytotoxicity Assay to monitor cytotoxicity in HepG2 cells - 8 hour (AID 1224890); settings: CellTox Green fluorescence; series mostly up to 76.8 µM; further: nearly all actives have a fitted effect of over 45% in size
How it was run: as §1

[10] = qHTS assay to identify small molecule antagonists of the estrogen receptor alpha (ER-alpha) signaling pathway using the BG1 cell line in the presence of 0.1 nM 17-beta-estradiol - cell viability counter screen (AID 1259241); settings: VM7Luc4E2 (BG1) viability, CellTiter-Fluor protease, 22 h, 0.1 nM estradiol agonist added; series mostly up to 92.4 µM; further: nearly all actives have a fitted effect of over 40% in size
How it was run: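 Live-cell protease activity (CellTiter-Fluor fluorescence, 30 min) was read in the same wells after VM7Luc4E2 cells had been exposed to compounds with 0.1 nM 17beta-estradiol for 22 hr at 37C.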
On the % scale 0 is the no-effect control and ±100 the full control effect.

Cc1ccc(NC(=O)N(C)C)cc1NC(=O)N(C)C
inactive: Potency [1] | Potency [2] | Potency [3] | Potency [4] | Potency [5] | Potency [6] | Potency [7] | Potency [8] | Potency [9] | Potency [10]

COc1ccc(C2C(=O)c3ccccc3C2=O)cc1
inactive: Potency [1] | Potency [2] | Potency [3] | Potency [4] | Potency [5] | Potency [6] | Potency [7] | Potency [8] | Potency [9] | Potency [10]

C1CCCCC1
inactive: Potency [1] | Potency [2] | Potency [3] | Potency [4] | Potency [5] | Potency [6] | Potency [7] | Potency [8] | Potency [9] | Potency [10]

O=c1[nH]c2cc(C(F)(F)F)c(N3CCOCC3)cc2n(CP(=O)(O)O)c1=O
inactive: Potency [1] | Potency [2] | Potency [3] | Potency [4] | Potency [5] | Potency [6] | Potency [7] | Potency [8] | Potency [9] | Potency [10]

O=S(=O)(Cl)c1c(Cl)cccc1Cl
inactive: Potency [1] | Potency [2] | Potency [3] | Potency [4] | Potency [5] | Potency [6] | Potency [7] | Potency [8] | Potency [9] | Potency [10]

O=C(O)c1cccc(C[C@@H]2COc3ccc(OCc4nc5cc(F)ccc5s4)cc3[C@@H]2O)c1
inactive: Potency [1] | Potency [2] | Potency [3] | Potency [4] | Potency [5] | Potency [6] | Potency [7] | Potency [8] | Potency [9] | Potency [10]

CCN(CC)CCOC(=O)C(c1ccccc1)c1ccccc1
inactive: Potency [1] | Potency [2] | Potency [3] | Potency [4] | Potency [5] | Potency [6] | Potency [7] | Potency [8] | Potency [9] | Potency [10]

CC(=O)OCC1=C(C(=O)O)N2C(=O)[C@@H](NC(=O)CSc3ccncc3)[C@H]2SC1
inactive: Potency [1] | Potency [2] | Potency [3] | Potency [4] | Potency [5] | Potency [6] | Potency [7] | Potency [8] | Potency [9] | Potency [10]

CCCCCCC(O)CCOC(C)=O (stereo not given)
inactive: Potency [1] | Potency [2] | Potency [3] | Potency [4] | Potency [5] | Potency [6] | Potency [7] | Potency [8] | Potency [9] | Potency [10]

CC(=O)N[C@@H](Cc1ccc(O)cc1)C(=O)O
inactive: Potency [1] | Potency [2] | Potency [3] | Potency [4] | Potency [5] | Potency [6] | Potency [7] | Potency [8] | Potency [9] | Potency [10]

CCOCCC(=O)OCC
inactive: Potency [1] | Potency [2] | Potency [3] | Potency [4] | Potency [5] | Potency [6] | Potency [7] | Potency [8] | Potency [9] | Potency [10]

CC/C=C\C/C=C\C/C=C\CCCCCCCC(=O)OCC
inactive: Potency [1] | Potency [2] | Potency [3] | Potency [4] | Potency [5] | Potency [6] | Potency [7] | Potency [8] | Potency [9] | Potency [10]

CCSC(=O)N(CC)CC
inactive: Potency [1] | Potency [2] | Potency [3] | Potency [4] | Potency [5] | Potency [6] | Potency [7] | Potency [8] | Potency [9] | Potency [10]

CN1C(CSCC(F)(F)F)Nc2cc(Cl)c(S(N)(=O)=O)cc2S1(=O)=O (stereo not given)
active: Potency [5] 16.9 µM | Potency [6] 19 µM
inactive: Potency [1] | Potency [2] | Potency [3] | Potency [4] | Potency [7] | Potency [8] | Potency [9] | Potency [10]

CCCCCCCC/C=C/C(=O)O
inactive: Potency [1] | Potency [2] | Potency [3] | Potency [4] | Potency [5] | Potency [6] | Potency [7] | Potency [8] | Potency [9] | Potency [10]

CC(C)(O)CCc1ccccc1
inactive: Potency [1] | Potency [2] | Potency [3] | Potency [4] | Potency [5] | Potency [6] | Potency [7] | Potency [8] | Potency [9] | Potency [10]

BrC(Br)C(Br)Br
inactive: Potency [1] | Potency [2] | Potency [3] | Potency [4] | Potency [5] | Potency [6] | Potency [7] | Potency [8] | Potency [9] | Potency [10]

CN=C(N)NC(=O)Nc1c(C)cccc1C
inactive: Potency [1] | Potency [2] | Potency [3] | Potency [4] | Potency [5] | Potency [6] | Potency [7] | Potency [8] | Potency [9] | Potency [10]

NC(=O)CCCCC(N)=O
inactive: Potency [1] | Potency [2] | Potency [3] | Potency [4] | Potency [5] | Potency [6] | Potency [7] | Potency [8] | Potency [9] | Potency [10]

CCCCCCOC(=O)CCCCC
inactive: Potency [1] | Potency [2] | Potency [3] | Potency [4] | Potency [5] | Potency [6] | Potency [7] | Potency [8] | Potency [9] | Potency [10]

[Cl][Nd]([Cl])[Cl]
inactive: Potency [1] | Potency [2] | Potency [3] | Potency [4] | Potency [5] | Potency [6] | Potency [7] | Potency [8] | Potency [9] | Potency [10]

CCOc1ncc(F)c(=O)[nH]1
inactive: Potency [1] | Potency [2] | Potency [3] | Potency [4] | Potency [5] | Potency [6] | Potency [7] | Potency [8] | Potency [9] | Potency [10]

CCc1ccc(C)cc1
inactive: Potency [1] | Potency [2] | Potency [3] | Potency [4] | Potency [5] | Potency [6] | Potency [7] | Potency [8] | Potency [9] | Potency [10]

C1=CCC2CC=CC2C1 (stereo not given)
inactive: Potency [1] | Potency [2] | Potency [3] | Potency [4] | Potency [5] | Potency [6] | Potency [7] | Potency [8] | Potency [9] | Potency [10]

CCC(CO)(CO)CO
inactive: Potency [1] | Potency [2] | Potency [3] | Potency [4] | Potency [5] | Potency [6] | Potency [7] | Potency [8] | Potency [9] | Potency [10]

CCCCOC(=O)CCCCC(=O)OCCCC
inactive: Potency [1] | Potency [2] | Potency [3] | Potency [4] | Potency [5] | Potency [6] | Potency [7] | Potency [8] | Potency [9] | Potency [10]

CC1=CC[C@@H]2C[C@H]1C2(C)C
inactive: cytotoxicity [1] -3.74% [at 15.8 µM] | cytotoxicity increase [2] -9% [at 15.8 µM] | cytotoxicity increase [3] 0.245% [at 15.8 µM] | activity change, negative = cytotoxic [4] 1.14% [at 15.8 µM] | activity change, negative = cytotoxicity [5] 1.87% [at 15.8 µM] | activity change, negative = cytotoxicity [6] -0.368% [at 15.8 µM] | activity change [7] 1.29% [at 15.8 µM, stronger effect = higher value] | activity change, negative = cytotoxicity [8] -1.11% [at 15.8 µM] | cytotoxicity increase [9] -9.84% [at 15.8 µM] | activity change, negative = cytotoxicity [10] 3.19% [at 19 µM]

CCCCCCCCCCCCCCCCCC(=O)OCC(CC)CCCC (stereo not given)
inactive: Potency [1] | Potency [2] | Potency [3] | Potency [4] | Potency [5] | Potency [6] | Potency [7] | Potency [8] | Potency [9] | Potency [10]

CCCCCC
inactive: Potency [1] | Potency [2] | Potency [3] | Potency [4] | Potency [5] | Potency [6] | Potency [7] | Potency [8] | Potency [9] | Potency [10]

CC1CCC(C(C)CS)CC1S (stereo not given)
active: Potency [3] 49 µM | Potency [7] 49 µM
inactive: Potency [1] | Potency [2] | Potency [4] | Potency [5] | Potency [6] | Potency [8] | Potency [9] | Potency [10]

CCN(CC)C(=O)N1CCN(C)CC1
inactive: Potency [1] | Potency [2] | Potency [3] | Potency [4] | Potency [5] | Potency [6] | Potency [7] | Potency [8] | Potency [9] | Potency [10]

OCC(CO)n1cnc(-c2ccc(F)cc2)c1-c1ccnc(Oc2ccccc2)n1
inactive: Potency [1] | Potency [2] | Potency [3] | Potency [4] | Potency [5] | Potency [6] | Potency [7] | Potency [8] | Potency [9] | Potency [10]

C=CCOC(=O)COCCC(C)C
inactive: Potency [1] | Potency [2] | Potency [3] | Potency [4] | Potency [5] | Potency [6] | Potency [7] | Potency [8] | Potency [9] | Potency [10]

O=C1OC(=O)c2c(Br)c(Br)c(Br)c(Br)c21
inactive: Potency [1] | Potency [2] | Potency [3] | Potency [4] | Potency [5] | Potency [6] | Potency [7] | Potency [8] | Potency [9] | Potency [10]

CC(O)Cn1cnc2c1c(=O)n(C)c(=O)n2C (stereo not given)
inactive: Potency [1] | Potency [2] | Potency [3] | Potency [4] | Potency [5] | Potency [6] | Potency [7] | Potency [8] | Potency [9] | Potency [10]

CCC(=O)OCc1ccc(OC)cc1
inactive: Potency [1] | Potency [2] | Potency [3] | Potency [4] | Potency [5] | Potency [6] | Potency [7] | Potency [8] | Potency [9] | Potency [10]
